# “And” between values parts separate entries of the source, which are not always exact repeats. Identical values can stand only once. Results filed as inconclusive are left out. Where a call stands in place of a potency, no number is given. Some compounds were tested as several samples or in several runs, with calls that do not always agree. The source made the active and inactive calls. Unless noted, calls follow the shape of the full dose curve.
# Tests used:
# [1] = Nuclear factor erythroid 2-related factor 2/antioxidant responsive element (Nrf2/ARE) small molecule agonists: qHTS cell viability counter screen in human keratinocytes (AID 1919968; active = well fitted curve in the direction sought with a large enough effect in the repeat runs; an effect the other way counts as inactive or inconclusive; also: nearly all actives have a fitted effect of over 55% in size)
# Summary of the method: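 Viability counter-screen: KeratinoSens reporter cells, DMSO-delivered compounds, 23 h at 37 C, CellTiter-Fluor fluorescence.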
# [2] = Nuclear factor erythroid 2-related factor 2/antioxidant responsive element (Nrf2/ARE) small molecule agonists: luciferase reporter gene qHTS assay in human keratinocytes (AID 1919969); also: nearly all actives have a fitted effect of over 35% in size; also: potency is read from the fitted curve at half-maximal effect
# [3] = target: Gonadotropin-releasing hormone receptor (Homo sapiens) (UniProt P30968); test: Human gonadotropin-releasing hormone receptor (GnRHR) small molecule agonists, calcium flux assay in GnRHR-HEK293 cells (AID 1920063); also: nearly all actives have a fitted effect of over 35% in size; also: potency is read from the fitted curve at half-maximal effect
# Summary of the method: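 Tox21-format agonist screen using human GnRHR-expressing HEK293 cells and a fluorescent calcium dye; kinetic 3-min fluorescence reading after compound addition, 15-point concentration series run in triplicate.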
# [4] = target: KiSS-1 receptor (Homo sapiens) (UniProt Q969F8); test: Human kisspeptin (KISS1R) small molecule agonists, calcium flux assay in KISS1R-HEK293 cells (AID 1920064; active = well fitted curve in the direction sought with a large enough effect in the repeat runs; an effect the other way counts as inactive or inconclusive; also: potency is read from the fitted curve at half-maximal effect)
# Summary of the method: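 Intracellular calcium mobilization in KISS1R-HEK293 cells was recorded by fluorescence (Ex/Em 480/540) for 3 min following compound addition to cells pre-loaded 1 h with calcium dye.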
# [5] = G protein-coupled receptor (GPCR) small molecule agonists, calcium flux assay: HEK293 wild type cell line counter screen (AID 1920065); also: potency is read from the fitted curve at half-maximal effect
# Summary of the method: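 In this agonist-mode screen, ATP is the positive control and DMSO the vehicle. Cells grow 18 h before a 1 h dye incubation at 37 C; signal is taken at Ex/Em 480/540 over 3 min.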
# [6] = p53 small molecule agonists, cell-based qHTS assay with rat liver microsomes (AID 1963578)
# Summary of the method: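 With rat liver microsomes and NADPH present (0.5 mg/mL final each), p53RE-bla cells are treated with compound for 16 h at 37 C. LiveBLAzer detection mixture is then applied for 2 h at room temperature in the dark.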
# [7] = p53 small molecule agonists, cell-based qHTS assay with human liver microsomes: qHTS cell viability counter screen (AID 1963579); also: nearly all actives have a fitted effect of over 45% in size
# Summary of the method: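 In this multiplexed counter screen, the reporter plates were subsequently treated with CellTiter-Glo so that cell viability, reflected by luminescence, could be recorded for p53RE-bla cells dosed 16 h with compounds under microsomal activation (HLM and NADPH).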
# [8] = p53 small molecule agonists, cell-based qHTS assay with rat liver microsomes: qHTS cell viability counter screen (AID 1963580); also: nearly all actives have a fitted effect of over 45% in size
# Summary of the method: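 p53RE-bla HCT-116 cells were exposed 16 h at 37 C to compounds with rat liver microsomes (0.5 mg/mL) and NADPH (0.5 mg/mL). Viability was measured in the same wells as ATP content by CellTiter-Glo luminescence.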
# [9] = p53 small molecule agonists, cell-based qHTS assay: qHTS cell viability counter screen (AID 1963581); also: nearly all actives have a fitted effect of over 45% in size
# Summary of the method: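 Compounds are pinned onto HCT-116 p53RE-bla cells and left 16 h at 37 C. Following the reporter FRET read, ATP is quantified by CellTiter-Glo luminescence after 30 min at room temperature.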
# [10] = p53 small molecule agonists, cell-based qHTS assay (AID 1963582; active = well fitted activation curve with a large enough effect in the signal ratio in the repeat runs, not every such curve was filed as active; the % refers to the signal ratio)
# Summary of the method: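 Agonist activity was scored from beta-lactamase FRET fluorescence in p53RE-bla cells treated 16 h at 37 C with compounds in DMSO, substrate incubation being 2 h at room temperature.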
# [11] = target: 5-hydroxytryptamine receptor 2A (Homo sapiens) (UniProt P28223); test: 5-hydroxytryptamine receptor 2A (HTR2A) small molecule antagonists, cell-based qHTS assay (AID 1963586); also: nearly all actives have a fitted effect of over 45% in size
# Summary of the method: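 Antagonist-mode intracellular calcium assay: DOI (4 nM) added after 5 min compound pre-incubation at room temperature to dye-loaded HTR2A-CHO cells. Fluorescence followed for 3 min, sampled every second.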
# [12] = target: 5-hydroxytryptamine receptor 2A (Homo sapiens) (UniProt P28223); test: 5-hydroxytryptamine receptor 2A (HTR2A) small molecule agonists, cell-based qHTS assay (AID 1963587); also: nearly all actives have a fitted effect of over 30% in size
# Summary of the method: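 CHO cells stably expressing human HTR2A, plated 18 h, loaded with calcium dye 1 h at 37 C. Agonist mode: compounds added and intracellular calcium fluorescence recorded kinetically for 2 min at 1 sec intervals.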
# [13] = target: Muscarinic acetylcholine receptor M1 (Homo sapiens) (UniProt P11229); test: Cholinergic receptor muscarinic 1 (CHRM1) small molecule antagonists, cell-based qHTS assay (AID 1963588); also: nearly all actives have a fitted effect of over 40% in size
# Summary of the method: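 CHRM1-CHO calcium-flux assay, antagonist mode. Cells were seeded 18 h, dye-loaded 1 h at 37 C and given compound for 5 min at RT, then acetylcholine was added at 50nM. FDSS fluorescence was read 3 min; 15 concentrations, three runs.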
# [14] = target: Muscarinic acetylcholine receptor M1 (Homo sapiens) (UniProt P11229); test: Cholinergic receptor muscarinic 1 (CHRM1) small molecule agonists, cell-based qHTS assay (AID 1963589); also: nearly all actives have a fitted effect of over 35% in size
# Summary of the method: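 Stable CHRM1-CHO cells (human receptor) were incubated 18 h, dye-loaded for 1 h at 37 C and exposed to test compounds for agonist activity, with calcium-dependent fluorescence followed kinetically.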
# [15] = cAMP Responsive Elements (CRE) small molecule agonists, cell-based qHTS assay (AID 1963590)
# Summary of the method: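 FRET-based beta-lactamase readout (LiveBLAzer B/G, 2 h RT) quantified CRE activation in HEK 293T CRE-bla cells after 3 h treatment with DMSO-dissolved compounds.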
# [16] = cAMP Responsive Elements (CRE) small molecule antagonists, cell-based qHTS assay (AID 1963591; active = well fitted inhibition curve with a large enough effect in the signal ratio in the repeat runs, not every such curve was filed as active; the % refers to the signal ratio)
# Summary of the method: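 qHTS in CRE-bla HEK 293T cells: compound in DMSO, then 0.25 uM NKH477 (final), 3 h at 37 °C/5% CO2; beta-lactamase FRET read-out after 2 h substrate incubation.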
# [17] = target: Beta-2 adrenergic receptor (Homo sapiens) (UniProt P07550); test: Adrenergic beta2 receptor (ADRB2) small molecule antagonists, cell-based qHTS assay (AID 1963592); also: series mostly up to about 92 µM; nearly all actives have a fitted effect of over 50% in size
# Summary of the method: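 Cells (CHO, stable ADRB2 overexpression) incubated 18-20hr at 37C; compounds added from DMSO; agonist mix (1nM isoproterenol, 100uM IBMX, 25uM Ro-20-1724) added; 0.5hr RT; d2-cAMP and anti-cAMP-cryptate added; 1hr RT; 665/615 nm read.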
# [18] = target: Beta-2 adrenergic receptor (Homo sapiens) (UniProt P07550); test: Adrenergic beta2 receptor (ADRB2) small molecule agonists, cell-based qHTS assay (AID 1963593);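 also: CHO cells stably overexpressing human ADRB2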
# Summary of the method: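 CHO cells stably over-expressing ADRB2 were plated overnight at 37C, then dosed with compounds plus a stimulation mix containing 100uM IBMX and 25uM Ro-20-1724 for 0.5hr at room temperature. cAMP was measured by HTRF competition, 1hr.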
# [19] = target: D(2) dopamine receptor (Homo sapiens) (UniProt P14416); test: Dopamine D2 receptor (DRD2) small molecule agonists, cell-based qHTS assay (AID 1963594); also: nearly all actives have a fitted effect of over 35% in size
# Summary of the method: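 HEK293 cells stably expressing human DRD2, pre-treated with PDE inhibitor Ro20-1724 (0.1 mM final) and compound 10 min at room temperature, then stimulated with NKH477 (200nM […]) for 30 min. cAMP read by HTRF (665/620 nm).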
# [20] = target: D(2) dopamine receptor (Homo sapiens) (UniProt P14416); test: Dopamine D2 receptor (DRD2) small molecule antagonists, cell-based qHTS assay (AID 1963595; active = well fitted inhibition curve with a large enough effect in the signal ratio in the repeat runs, with a control signal flat; the % refers to the signal ratio)
# Summary of the method: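 Antagonism was scored as restored cAMP in HEK293-DRD2 cells. These cells were stimulated with 200 nM NKH477 and 12 nM quinpirole for 30 min at room temperature, in the presence of 0.1 mM Ro20-1724.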
# Chain of Muscarinic acetylcholine receptor M1 (Homo sapiens) (P11229 whole entry, looked up): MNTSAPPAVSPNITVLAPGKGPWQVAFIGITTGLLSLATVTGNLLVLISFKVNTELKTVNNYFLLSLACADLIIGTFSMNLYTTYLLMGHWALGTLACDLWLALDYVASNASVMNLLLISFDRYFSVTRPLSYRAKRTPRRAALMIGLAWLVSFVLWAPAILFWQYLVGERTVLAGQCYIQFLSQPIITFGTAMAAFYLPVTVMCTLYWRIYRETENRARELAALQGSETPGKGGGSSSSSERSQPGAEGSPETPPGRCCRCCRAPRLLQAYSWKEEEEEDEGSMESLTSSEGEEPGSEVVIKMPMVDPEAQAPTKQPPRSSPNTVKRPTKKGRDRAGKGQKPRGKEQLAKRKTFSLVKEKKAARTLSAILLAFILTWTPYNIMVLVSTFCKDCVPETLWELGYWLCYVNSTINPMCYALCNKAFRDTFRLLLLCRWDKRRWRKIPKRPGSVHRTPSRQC
# Chain of Beta-2 adrenergic receptor (Homo sapiens) (P07550 whole entry, looked up): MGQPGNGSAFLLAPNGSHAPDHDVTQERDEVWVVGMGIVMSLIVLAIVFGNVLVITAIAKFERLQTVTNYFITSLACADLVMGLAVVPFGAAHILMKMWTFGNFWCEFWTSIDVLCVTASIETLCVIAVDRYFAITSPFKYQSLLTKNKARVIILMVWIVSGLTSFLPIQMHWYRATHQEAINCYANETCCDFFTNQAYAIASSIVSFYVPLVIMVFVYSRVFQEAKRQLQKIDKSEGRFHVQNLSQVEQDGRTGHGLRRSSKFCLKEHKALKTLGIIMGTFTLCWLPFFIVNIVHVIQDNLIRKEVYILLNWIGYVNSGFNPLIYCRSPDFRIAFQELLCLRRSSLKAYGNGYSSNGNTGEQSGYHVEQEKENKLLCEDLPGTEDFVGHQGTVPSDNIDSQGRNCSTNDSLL
# Chain of D(2) dopamine receptor (Homo sapiens) (P14416 whole entry, looked up): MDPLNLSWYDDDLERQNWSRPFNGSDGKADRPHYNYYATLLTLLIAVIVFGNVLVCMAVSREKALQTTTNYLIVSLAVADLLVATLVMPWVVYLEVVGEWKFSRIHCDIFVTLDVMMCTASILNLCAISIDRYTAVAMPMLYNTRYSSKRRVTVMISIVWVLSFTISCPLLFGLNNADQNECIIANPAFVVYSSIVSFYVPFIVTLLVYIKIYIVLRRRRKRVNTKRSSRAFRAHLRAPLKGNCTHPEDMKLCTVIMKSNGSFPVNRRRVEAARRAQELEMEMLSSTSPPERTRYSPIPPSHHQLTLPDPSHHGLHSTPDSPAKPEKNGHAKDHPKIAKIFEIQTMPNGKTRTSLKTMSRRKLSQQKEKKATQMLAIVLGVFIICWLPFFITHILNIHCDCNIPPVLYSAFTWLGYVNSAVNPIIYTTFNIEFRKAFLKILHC
# Chain of Gonadotropin-releasing hormone receptor (Homo sapiens) (P30968 whole entry, looked up): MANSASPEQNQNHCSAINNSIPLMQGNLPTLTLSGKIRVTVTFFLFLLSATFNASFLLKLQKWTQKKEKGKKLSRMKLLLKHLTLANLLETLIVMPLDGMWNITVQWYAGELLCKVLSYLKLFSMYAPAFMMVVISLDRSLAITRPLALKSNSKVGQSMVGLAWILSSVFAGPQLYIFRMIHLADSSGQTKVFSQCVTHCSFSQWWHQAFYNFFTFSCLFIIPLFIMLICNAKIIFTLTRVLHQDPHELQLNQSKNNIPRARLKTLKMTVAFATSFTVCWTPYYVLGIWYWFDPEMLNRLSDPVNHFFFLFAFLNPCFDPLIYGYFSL
# Chain of 5-hydroxytryptamine receptor 2A (Homo sapiens) (P28223 whole entry, looked up): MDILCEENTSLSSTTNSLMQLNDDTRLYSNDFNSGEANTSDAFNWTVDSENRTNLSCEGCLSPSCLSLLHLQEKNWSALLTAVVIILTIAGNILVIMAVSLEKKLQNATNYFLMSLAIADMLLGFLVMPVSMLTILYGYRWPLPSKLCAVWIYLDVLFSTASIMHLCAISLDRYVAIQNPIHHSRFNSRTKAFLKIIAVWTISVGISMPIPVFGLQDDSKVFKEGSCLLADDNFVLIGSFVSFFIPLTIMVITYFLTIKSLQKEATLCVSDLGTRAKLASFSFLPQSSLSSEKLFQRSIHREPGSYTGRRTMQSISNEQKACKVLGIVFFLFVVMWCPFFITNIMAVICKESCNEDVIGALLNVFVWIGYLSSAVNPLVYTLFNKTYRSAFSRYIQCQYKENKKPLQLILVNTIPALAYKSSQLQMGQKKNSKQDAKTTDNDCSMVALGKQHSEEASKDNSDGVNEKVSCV
# Chain of KiSS-1 receptor (Homo sapiens) (Q969F8 whole entry, looked up): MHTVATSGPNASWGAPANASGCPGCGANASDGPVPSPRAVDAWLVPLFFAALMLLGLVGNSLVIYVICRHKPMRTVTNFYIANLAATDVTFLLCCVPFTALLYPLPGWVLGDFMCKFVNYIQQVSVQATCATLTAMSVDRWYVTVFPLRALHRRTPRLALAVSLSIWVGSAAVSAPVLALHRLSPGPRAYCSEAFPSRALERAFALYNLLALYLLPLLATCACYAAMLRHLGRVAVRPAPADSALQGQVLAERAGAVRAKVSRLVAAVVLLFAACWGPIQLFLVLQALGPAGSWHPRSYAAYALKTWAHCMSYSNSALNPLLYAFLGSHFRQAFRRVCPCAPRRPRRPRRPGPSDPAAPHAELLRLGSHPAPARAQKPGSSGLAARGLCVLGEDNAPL
Structure (SMILES),Potency [1],Potency [2],Potency [3],Potency [4],Potency [5],Potency [6],Potency [7],Potency [8],Potency [9],Potency [10],Potency [11],Potency [12],Potency [13],Potency [14],Potency [15],Potency [16],Potency [17],Potency [18],Potency [19],Potency [20]
CC(C)CC(O)Cc1ccccc1 (configuration not stated),inactive,inactive,inactive,inactive,inactive,inactive,inactive,inactive,inactive,inactive,inactive,inactive,inactive,inactive,inactive,inactive,inactive,inactive,inactive,inactive
CC(=O)SC[C@@H](C)C(=O)N1CCC[C@H]1C(=O)N[C@@H](Cc1ccccc1)C(=O)O,inactive,inactive,inactive,inactive,inactive,inactive,inactive,inactive,inactive,inactive,inactive,inactive,,inactive,inactive,inactive,inactive,,inactive,
O=C(O)c1cc(C(=O)O)cc([N+](=O)[O-])c1,inactive,inactive,inactive,inactive,inactive,inactive,inactive,inactive,inactive,inactive,inactive,inactive,inactive,inactive,inactive,inactive,inactive,inactive,inactive,inactive
NC(=Nc1ccccc1)Nc1ccccc1,inactive,19.3 µM (active) and inactive,5.49 µM (active) and 15.1 µM (active),21.4 µM (active) and 23.9 µM (active),15.5 µM (active),inactive,inactive,inactive,,inactive,,,,,inactive,inactive,inactive,,inactive,inactive
Cc1ccc(S(=O)(=O)NC(=O)NC2CCCCCCC2)cc1,inactive,inactive,inactive,inactive,inactive,inactive,inactive,inactive,inactive,inactive,inactive,inactive,inactive,inactive,inactive,inactive,,,inactive,inactive
CN=C(NC#N)NCCSCc1nc[nH]c1C,inactive,inactive,inactive,inactive,inactive,,inactive,inactive,inactive,,,,,,,inactive,inactive,inactive,inactive,inactive
O=C(O)CCCCCCCCCCC(=O)O,inactive,inactive,inactive,inactive,inactive,,inactive,inactive,inactive,,inactive,inactive,,inactive,,,inactive,inactive,inactive,inactive
